Experimental data as given in PubChem BioAssay (Tox21).
Results filed as inconclusive are left out. Activity calls are given as the source filed them. Unless noted, calls follow the shape of the dose curve; as a rule, active = well fitted curve in the direction sought with a large enough effect in the repeat runs; inconclusive = weak or mixed curves; inactive = no such curve, though single readings can be large; an effect the other way counts as inactive or inconclusive.

Key:
[1] = A CellTox Green Cytotoxicity Assay to monitor cytotoxicity in HepG2 cells - 24 hour (AID 1224878); settings: CellTox Green fluorescence; series mostly up to 76.8 µM; also: nearly all actives have a fitted effect of over 45% in size
Summary of the method: (§1)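 Read-out is fluorescence of a cyanine dye excluded from live cells that stains DNA of dead HepG2 cells, with signal proportional to cytotoxicity. Plates were read at 0, 8, 16, 24, 32 and 40 h after compound addition.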

[2] = A CellTox Green Cytotoxicity Assay to monitor cytotoxicity in HepG2 cells - 40 hour (AID 1224879); settings: CellTox Green fluorescence; series mostly up to 76.8 µM; also: nearly all actives have a fitted effect of over 40% in size; also: potency is read from the fitted curve at half-maximal effect
Summary of the method: as §1

[3] = qHTS RealTime-Glo MT Cell Viability Assay in HEK293 cells - 0 hour (AID 1224880); settings: RealTime-Glo luminescence; series mostly up to 76.8 µM; also: top concentration of the series differs between compounds; nearly all actives have a fitted effect of over 45% in size
Summary of the method: (§2)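 Cells were seeded together with NanoLuc luciferase and a prosubstrate that viable cells reduce to a luciferase substrate. After a 5 h incubation at 37 C/5% CO2, compounds were added and luminescence was measured repeatedly during 40 h of treatment.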

[4] = A CellTox Green Cytotoxicity Assay to monitor cytotoxicity in HEK293 cells - 32 hour (AID 1224881); settings: CellTox Green fluorescence; series mostly up to 76.8 µM; also: nearly all actives have a fitted effect of over 40% in size
Summary of the method: (§3)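 Nonlytic real-time cytotoxicity: HEK293 + CellTox Green reagent plated, 5 h preincubation, pintool compound addition (23 nL in DMSO), 37 C for 40 h, fluorescence measured at successive time points.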

[5] = A CellTox Green Cytotoxicity Assay to monitor cytotoxicity in HepG2 cells - 0 hour (AID 1224882); settings: CellTox Green fluorescence; series mostly up to 76.8 µM; also: nearly all actives have a fitted effect of over 35% in size
Summary of the method: as §1

[6] = A CellTox Green Cytotoxicity Assay to monitor cytotoxicity in HepG2 cells - 32 hour (AID 1224883); settings: CellTox Green fluorescence; series mostly up to 76.8 µM; also: nearly all actives have a fitted effect of over 50% in size
Summary of the method: as §1

[7] = A CellTox Green Cytotoxicity Assay to monitor cytotoxicity in HEK293 cells - 8 hour (AID 1224884); settings: CellTox Green fluorescence; series mostly up to 76.8 µM; also: nearly all actives have a fitted effect of over 35% in size
Summary of the method: as §3

[8] = qHTS RealTime-Glo MT Cell Viability Assay in HepG2 cells - 16 hour (AID 1224885); settings: RealTime-Glo luminescence; series mostly up to 76.8 µM; also: nearly all actives have a fitted effect of over 50% in size
Summary of the method: (§4)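 HepG2 cells (600/well) were dispensed with RealTime-Glo reagents, incubated 5 h at 37 °C, then treated with compounds in DMSO for up to 40 h. Nonlytic NanoLuc luminescence reflecting viable cells was read at each stated time point.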

[9] = qHTS RealTime-Glo MT Cell Viability Assay in HEK293 cells - 24 hour (AID 1224886); settings: RealTime-Glo luminescence; series mostly up to 76.8 µM; also: top concentration of the series differs between compounds; nearly all actives have a fitted effect of over 50% in size
Summary of the method: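 HEK293 cells seeded with NanoLuc/prosubstrate reagent, rested 5 h at 37 C, then dosed and kept at 37 C up to 40 h. Nonlytic real-time luminescence from viable cells read at 0, 8, 16, 24, 32 and 40 h.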

[10] = qHTS RealTime-Glo MT Cell Viability Assay in HEK293 cells - 8 hour (AID 1224887); settings: RealTime-Glo luminescence; series mostly up to 76.8 µM; also: top concentration of the series differs between compounds; nearly all actives have a fitted effect of over 50% in size
Summary of the method: as §2

[11] = A CellTox Green Cytotoxicity Assay to monitor cytotoxicity in HEK293 cells - 16 hour (AID 1224888); settings: CellTox Green fluorescence; series mostly up to 76.8 µM; also: nearly all actives have a fitted effect of over 35% in size
Summary of the method: as §3

[12] = qHTS RealTime-Glo MT Cell Viability Assay in HepG2 cells - 0 hour (AID 1224889); settings: RealTime-Glo luminescence; series mostly up to 76.8 µM; also: nearly all actives have a fitted effect of over 50% in size
Summary of the method: as §4

[13] = A CellTox Green Cytotoxicity Assay to monitor cytotoxicity in HepG2 cells - 8 hour (AID 1224890); settings: CellTox Green fluorescence; series mostly up to 76.8 µM; also: nearly all actives have a fitted effect of over 45% in size
Summary of the method: as §1

[14] = qHTS assay to identify small molecule antagonists of the estrogen receptor alpha (ER-alpha) signaling pathway using the BG1 cell line in the presence of 0.1 nM 17-beta-estradiol - cell viability counter screen (AID 1259241); settings: VM7Luc4E2 (BG1) viability, CellTiter-Fluor protease, 22 h, 0.1 nM estradiol agonist added; series mostly up to 92.4 µM; also: nearly all actives have a fitted effect of over 40% in size
Summary of the method: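 Estradiol-stimulated (0.1 nM) VM7Luc4E2 cells exposed to compounds 22 hr; viability measured by fluorescence of cleaved CellTiter-Fluor substrate after 30 min.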

[15] = qHTS assay to identify small molecule antagonists of the androgen receptor (AR) signaling pathway using the MDA cell line in the presence of 0.5 nM R1881 - cell viability counter screen (AID 1259242); settings: MDA-kb2 viability, CellTiter-Fluor protease fluorescence, 16 h; series mostly up to 92.4 µM; also: nearly all actives have a fitted effect of over 45% in size
Summary of the method: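 Counter screen for cytotoxicity run in the same wells as the AR antagonist reporter screen: MDA-kb2 cells were treated 16 hr with test compounds and 0.5 nM R1881, then live-cell protease activity was measured by fluorescence.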

[16] = biological target: Estrogen receptor (Homo sapiens) (UniProt P03372); test: qHTS assay to identify small molecule antagonists of the estrogen receptor alpha (ER-alpha) signaling pathway using the BG1 cell line in the presence of 0.1 nM 17-beta-estradiol (AID 1259244); settings: VM7Luc4E2 (BG1) ERE-luciferase, antagonist mode, 0.1 nM E2, 22 h; series mostly up to 92.4 µM; also: nearly all actives have a fitted effect of over 50% in size
Summary of the method: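 Cells: VM7Luc4E2, endogenous ER-alpha, 4x ERE-luc stable. Pre-culture 5 d, phenol red-free, charcoal-stripped FBS. Plated 24 h, compound + E2 0.1 nM final, 22 h 37C/5% CO2. Readout ONE-Glo luminescence.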

[17] = qHTS assay to identify small molecule HDAC inhibitors (AID 1259364); settings: HCT-116 HDAC-Glo I/II luminescence, 2 h; series mostly up to 92.4 µM; also: nearly all actives have a fitted effect of over 45% in size; also: potency is read from the fitted curve at half-maximal effect
Summary of the method: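 Luminescence from a cell-permeant luminogenic class I/II HDAC substrate reports endogenous deacetylase activity in intact HCT-116 cells treated with compounds for 2 h.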

[18] = qHTS RealTime-Glo MT Cell Viability Assay in HepG2 cells - 32 hour (AID 1224877); settings: RealTime-Glo luminescence; series mostly up to 76.8 µM; also: nearly all actives have a fitted effect of over 55% in size
Summary of the method: as §4

[19] = biological target: Androgen receptor (Homo sapiens) (UniProt P10275); test: qHTS assay to identify small molecule antagonists of the androgen receptor (AR) signaling pathway using the MDA cell line in the presence of 0.5 nM R1881 (AID 1259243); settings: MDA-kb2 MMTV-luciferase, R1881 0.5 nM, 16 h; series mostly up to 92.4 µM; also: nearly all actives have a fitted effect of over 50% in size
Summary of the method: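 Luciferase luminescence is the read-out: compounds are tested for suppressing 0.5 nM R1881-driven MMTV reporter activity in MDA-kb2 cells after 16 hr at 37C.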

[20] = qHTS assay to identify small molecule phospholipidosis (PLD) inducers (AID 1259344; active = well fitted curve in the direction sought with a large enough effect; an effect the other way counts as inactive or inconclusive); settings: HepG2 phospholipidosis, LipidTOX Red imaging, 24 h; series mostly up to 38.3 µM
Summary of the method: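 HepG2 cells on collagen I, attached 4 h at 37 C, were co-treated with compound and LipidTOX Red dye for 24 h at 37 C, then fixed with paraformaldehyde plus Hoechst 33342 and imaged by high-content microscopy for phospholipid accumulation.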

Measured: Potency

Chain of Estrogen receptor (Homo sapiens) (P03372 whole entry, looked up): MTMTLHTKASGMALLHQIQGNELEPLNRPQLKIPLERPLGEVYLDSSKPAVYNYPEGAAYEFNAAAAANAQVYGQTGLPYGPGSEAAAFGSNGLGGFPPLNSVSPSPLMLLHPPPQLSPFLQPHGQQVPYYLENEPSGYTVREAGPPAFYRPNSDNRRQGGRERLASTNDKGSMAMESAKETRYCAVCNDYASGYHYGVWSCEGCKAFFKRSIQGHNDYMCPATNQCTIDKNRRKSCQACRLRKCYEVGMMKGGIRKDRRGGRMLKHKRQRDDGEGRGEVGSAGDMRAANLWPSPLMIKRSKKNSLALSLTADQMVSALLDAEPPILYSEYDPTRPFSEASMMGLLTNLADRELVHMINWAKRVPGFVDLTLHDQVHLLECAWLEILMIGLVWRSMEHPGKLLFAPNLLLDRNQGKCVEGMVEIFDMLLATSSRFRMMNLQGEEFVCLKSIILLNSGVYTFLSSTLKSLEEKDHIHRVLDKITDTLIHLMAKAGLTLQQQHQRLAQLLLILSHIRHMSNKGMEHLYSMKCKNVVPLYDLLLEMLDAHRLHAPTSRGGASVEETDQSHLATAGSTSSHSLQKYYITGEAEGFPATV
Chain of Androgen receptor (Homo sapiens) (P10275 whole entry, looked up): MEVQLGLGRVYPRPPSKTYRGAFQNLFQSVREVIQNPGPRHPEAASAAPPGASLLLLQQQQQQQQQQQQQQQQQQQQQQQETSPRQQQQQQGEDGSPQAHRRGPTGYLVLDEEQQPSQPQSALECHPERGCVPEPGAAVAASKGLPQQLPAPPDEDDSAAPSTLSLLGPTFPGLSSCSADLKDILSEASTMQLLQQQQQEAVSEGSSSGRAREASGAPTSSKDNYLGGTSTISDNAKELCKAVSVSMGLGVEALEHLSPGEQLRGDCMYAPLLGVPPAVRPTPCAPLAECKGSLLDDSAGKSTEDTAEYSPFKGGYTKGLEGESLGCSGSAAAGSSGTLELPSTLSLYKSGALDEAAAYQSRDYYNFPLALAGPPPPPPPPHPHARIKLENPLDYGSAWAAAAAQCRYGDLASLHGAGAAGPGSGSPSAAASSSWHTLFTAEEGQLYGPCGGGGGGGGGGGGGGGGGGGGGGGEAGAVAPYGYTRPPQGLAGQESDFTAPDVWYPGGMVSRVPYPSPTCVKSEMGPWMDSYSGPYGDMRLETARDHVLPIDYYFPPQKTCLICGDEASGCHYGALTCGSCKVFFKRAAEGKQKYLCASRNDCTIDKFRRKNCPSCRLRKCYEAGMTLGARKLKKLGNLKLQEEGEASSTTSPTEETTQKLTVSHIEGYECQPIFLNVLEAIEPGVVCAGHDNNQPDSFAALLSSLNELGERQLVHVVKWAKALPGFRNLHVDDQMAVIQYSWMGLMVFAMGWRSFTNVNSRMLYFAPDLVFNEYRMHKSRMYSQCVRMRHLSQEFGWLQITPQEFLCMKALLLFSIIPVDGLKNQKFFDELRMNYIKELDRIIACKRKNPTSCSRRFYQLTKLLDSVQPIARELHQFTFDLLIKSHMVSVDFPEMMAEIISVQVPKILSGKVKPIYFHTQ

CC(C)Nc1ccccc1
not listed: [18] | [19] | [20]
inactive: all other assays above

CC(C)[C@H]1CC[C@H](C)C[C@@H]1O
not listed: [1] | [7] | [16] | [20]
inactive: all other assays above

O=C(O)CONC(=O)c1ccccc1
not listed: [1] | [6] | [16] | [19] | [20]
inactive: all other assays above

CC(=O)O[C@H]1C[C@@H]2CC[C@@]1(C)C2(C)C
not listed: [16] | [18] | [20]
inactive: all other assays above

OCC1CCC(CO)CC1 (stereo not drawn)
not listed: [1] | [6] | [20]
inactive: all other assays above

COc1cc(/C=C/C(N)=O)cc(OC)c1OC
not listed: [1] | [2] | [7] | [20]
inactive: all other assays above

CCCCCCCCCCCCCCCCCC#N
not listed: [1] | [2] | [7] | [19] | [20]
inactive: all other assays above

CC/C=C\CCOC(=O)c1ccccc1O
active: [2] 21.9 µM
not listed: [1] | [6] | [7] | [11] | [13] | [17] | [19] | [20]
inactive: all other assays above

CC(C)NC(=O)c1ccc(C=O)cc1
not listed: [1] | [6] | [11] | [20]
inactive: all other assays above

O=[N+]([O-])c1c(Cl)cc(Cl)cc1Cl
not listed: [1] | [4] | [11] | [16] | [17] | [19] | [20]
inactive: all other assays above

Cn1c(=O)c2c(ncn2CCO)n(C)c1=O
not listed: [1] | [2] | [5] | [6] | [13] | [16] | [17] | [19]
inactive: all other assays above

COCCc1ccccn1
not listed: [18] | [20]
inactive: all other assays above

Cc1ccc2c(c1)C(=O)c1ccccc1C2=O
active: [17] 1.21 µM
not listed: [1] | [6] | [19] | [20]
inactive: all other assays above

C/C=C(\C)C(=O)OCCc1ccccc1
active: [17] 27.3 µM
not listed: [1] | [2] | [4] | [7] | [11] | [16] | [19] | [20]
inactive: all other assays above

OCC1(CO)COCOC1
not listed: [1] | [6] | [16] | [19] | [20]
inactive: all other assays above

COC(=O)c1ccccc1C(=O)O
not listed: [1] | [2] | [7] | [19] | [20]
inactive: all other assays above

CCO
not listed: [7] | [17] | [18] | [20]
inactive: all other assays above
